Shown are actives, neighbours in structure and some others; about 10% of the full set was active somewhere.
L3MBTL1 block: blocks human L3MBTL1 | 230,000 tested, 0.66% active | AlphaScreen L3MBTL1–H3K9me1 peptide binding | Potency, µM (titrated, usually from 57.1 µM), without a hit: at the highest dose activity, negative = inhibition, hits mostly inhibitors | AID 485360; also: % is scaled to controls: 0 for no effect and ±100 for the full control effect; nearly all actives have a fitted effect of over 60% in size
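AlphaScreen proximity signal between nickel-chelate acceptor and streptavidin donor beads (final 10 ug/mL) reports binding of 50 nM L3MBTL1 to 75 nM biotin-H3 K9me1 peptide; complex incubated with compounds 30 min at room temperature; cefsulodin titration as control.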
G9a inh: blocks human histone lysine methyltransferase G9a | G9a H3K9 monomethylation, AlphaScreen, 2 h | 350,000 tested, 8.8% active | Potency, µM (top dose mostly 102 µM), for inactives: at the top dose activity, negative = inhibition, actives largely listed as inhibitors; also: % is scaled to controls: 0 for no effect and ±100 for the full control effect; nearly all actives have a fitted effect of over 75% in size
Target sequence (Q96KQ7 913-1193 limits assumed): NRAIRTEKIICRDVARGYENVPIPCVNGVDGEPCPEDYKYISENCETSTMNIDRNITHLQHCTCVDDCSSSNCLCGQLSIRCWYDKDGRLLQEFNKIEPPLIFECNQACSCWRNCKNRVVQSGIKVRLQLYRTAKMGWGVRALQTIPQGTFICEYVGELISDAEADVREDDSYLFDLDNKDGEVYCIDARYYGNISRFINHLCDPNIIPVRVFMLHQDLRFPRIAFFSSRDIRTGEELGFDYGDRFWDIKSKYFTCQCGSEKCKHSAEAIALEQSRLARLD
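Methyltransferase reactions run at room temperature for 2 h (20 nM enzyme, 500 nM biotin-H3K9 peptide, 20 uM SAM) after a 15 min compound preincubation; product detected by AlphaScreen beads and anti-H3K9me1 antibody.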
BAZ2B inh: BAZ2B (human) inhibition; AlphaScreen BAZ2B-H3K14Ac peptide displacement; Potency, µM (highest dose often 114 µM), for inactives: at the highest dose activity change, negative = inhibition, actives largely listed as inhibitors; AID 504333; 360,000 tested, 4.4% active; also: % is scaled to controls: 0 for no effect and ±100 for the full control effect; nearly all actives have a fitted effect of over 60% in size
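Compounds, titrated to a top concentration of 110 uM, were incubated 30 min at room temperature with preformed BAZ2B/acetyl-K14 H3 peptide complex (50 nM each). Proximity signal was measured by AlphaScreen after 20 min with beads.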
HP1b binding inh: inhibitors of HP1-beta chromodomain binding to methylated histone tails | P83916 | AlphaScreen HP1-beta / biotin-H3K9me3 peptide binding | Potency, µM (titrated, usually from 114 µM), inactives show at the top dose activity change, negative = inhibition, actives largely listed as inhibitors | 390,000 tested, 0.56% active; also: nearly all actives have a fitted effect of over 70% in size
Target sequence (P83916 whole entry, looked up): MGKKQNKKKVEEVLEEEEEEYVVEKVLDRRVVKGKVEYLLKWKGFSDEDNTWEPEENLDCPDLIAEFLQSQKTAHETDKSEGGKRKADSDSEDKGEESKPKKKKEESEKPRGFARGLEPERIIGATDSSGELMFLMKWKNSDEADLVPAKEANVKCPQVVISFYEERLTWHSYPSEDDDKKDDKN
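AlphaScreen: HP1-beta (50 nM) preformed 30 min with biotin-H3(1-18)K9me3 peptide (50 nM) in PBS pH 7.4, 0.01% Tween-20. Compound added for 30 min at RT, then streptavidin donor/nickel chelate acceptor beads (10 ug/mL) for 30 min.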
JMJD2A Tudor: inhibitors of human JMJD2A Tudor domain. O75164. AlphaScreen JMJD2A-Tudor / H3K4me3 peptide binding. Potency, µM (doses to about 114 µM), for inactives: top-dose activity change, negative = inhibition, usual class: inhibitors. 390,000 tested, 4.4% active; also: % is scaled to controls: 0 for no effect and ±100 for the full control effect; nearly all actives have a fitted effect of over 50% in size
GLS inhibitor: inhibitors of human glutaminase (GLS); O94925; GLS enzymatic activity, qHTS titration; Potency, µM (doses to about 45.5 µM), for inactives: top-dose activity change, negative = inhibition, most hits filed as inhibitors; 410,000 tested, 0.21% active; also: % is scaled to controls: 0 for no effect and ±100 for the full control effect
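hKGA; 45 mM KH2PO4 pH 8.2 + 0.02% Tween-20; cpd via pin tool; 1 mM Gln soln; GluOx/HRP/Amplex Red; RT 30 min; fluor. t0 & final.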
* marks the source's active call; other numbers are inactive results; ? = inconclusive; · = no result shown; ! = repeats disagree; [ ] = remark or other dose. Calls follow the shape of the dose curve; as a rule, active = well fitted curve in the direction sought with a large enough effect; inconclusive = small, poorly fitted or top-dose-only effect, or another doubt; inactive = no such curve, though single readings can be large; an effect the other way counts as inactive or inconclusive. Potency is read from the fitted curve at half-maximal effect.

SMILES	L3MBTL1 block	G9a inh	BAZ2B inh	HP1b binding inh	JMJD2A Tudor	GLS inhibitor
Cc1cccc(Nc2nc(-c3ccc(F)cc3)cs2)n1	-11%	-45%	-5%	15%	-18%	-6%
O=[N+]([O-])c1cccc(/C=N/N2CCN(Cc3ccccc3)CC2)c1	·	?	25µM*	-13%	?	-7%
CCCCCn1c(C(C)NC(=O)c2ccccc2)nc2ccccc21 (configuration not stated)	·	7%[59 µM]	5%	22%	-11%	5%
Cn1cccc1CC(=O)N/N=C/C=C/c1ccco1	25µM*	13µM*	56µM*	?	?	-1%
O=c1c2cc(NC(=S)NCc3ccccn3)ccc2nc2n1CCCCC2	-13%	40µM*	?	20%	-35%	19%
NC(=O)c1cc2c3ccccc3ccn2c1-c1ccccc1	·	35µM*	32µM*	?	32µM*	12%
Cn1c(N)c(C(=O)COC(=O)C2(c3ccc(Cl)cc3)CCCC2)c(=O)n(C)c1=O	·	-2%[12.7 µM]	-6%	-6%	3.2µM*	?
COc1cc(C2C(C(=O)C(C)(C)C)=C(O)C(=O)N2Cc2ccccc2)ccc1O (configuration not stated)	3%	·	?	16%	?	25%
CC(C)C(=O)N(c1ccc2oc(=O)sc2c1)S(=O)(=O)c1ccccc1	·	3.2µM*	-32%	19%	?	-2%
Cc1ccc2c(c1)C(=O)OC(C(=O)Nc1ccc(C(=O)O)cc1)C2 (configuration not stated)	·	-37%[59 µM]	-6%	24%	-1%	-12%
O=C(O)Cc1cc(F)c(S(=O)(=O)N2CCN(S(=O)(=O)c3ccc4c(c3)OCCO4)CC2)cc1F	·	·	·	·	-35%	·
CCn1c(SCC(=O)c2cc(OC)ccc2OC)nnc1C1CC1	3%	50µM*	2%	26%	-19%	9%
O=C(C[C@H]1C[C@H](C(=O)N2CCOCC2)[C@@]2(CCC3CCCC3)c3[nH]c4cc(-c5ccco5)ccc4c3CCN2C1=O)NCCCn1ccnc1	-14%	·	·	?	56µM*	-1%
O=C(CCN1C(=O)/C(=C/c2cccs2)SC1=S)Nc1cccc(C(=O)O)c1	·	50µM*	50µM*	-7%	-29%	-13%
CCc1ccc2c(CN3CCc4ccccc43)cc(=O)oc2c1	-8%	35µM*	-35%	45%	-17%	17%
Cc1ccc(/C=N/N(C)C2=NS(=O)(=O)c3ccccc32)o1	-12%	40µM*	22%	·	·	·
Cc1occc1-c1nnc(SCC(=O)O)n1-c1ccccc1	·	-4%[59 µM]	-3%	16%[57 µM]	0%	6%
CCCCn1c(NCc2ccncc2)nc2ccccc21	-11%	-9%	-12%	36%	-10%	5%
COc1ccc(-c2nnc(C3CCN(S(=O)(=O)c4ccccc4)CC3)o2)cc1	2%	40µM*	-2%	34%	-12%	7%
Cc1cc(C)c2c(=O)cc(C(=O)Nc3ccccc3C(F)(F)F)oc2c1	·	0%[59 µM]	3%	54%	8%	-9%
COc1cc(C(=O)NCCOc2cc(C)ccc2C(C)C)cc(OC)c1OC	·	3%	-10%	50%	-15%	12%
CC(=O)OC1CCC2(C)C(=CCC3C2CCC2(C)C(C(C)=O)CCC32)C1 (configuration not stated)	·	·	·	·	·	0%
COC(=O)c1ccccc1NC(=O)CCC(=O)N1CCOc2ccccc21	·	-34%[59 µM]	5%	19%	-12%	4%
O=C(N/N=C/c1ccc(O)c(O)c1)N/N=C/c1ccc(O)c(O)c1	·	45µM*	32µM*	35µM*	11µM*	-10%
O=C(O)CN1C(=O)/C(=C\c2cc(Br)ccc2OCc2ccc(Cl)cc2)SC1=S	·	14µM*	50µM*	11%	56µM*	28%
SMILES	L3MBTL1 block	G9a inh	BAZ2B inh	HP1b binding inh	JMJD2A Tudor	GLS inhibitor
O=C(c1cc(C2CC2)nn1-c1ccccc1)N1CCN(c2ccc(O)cc2)CC1	-17%	2.8µM*	?	71µM*	32µM*	13%
CCOCCCNC(=O)C1CCN(c2nc3ccc(C)cc3[nH]2)CC1	·	-2%[59 µM]	5%	24%[57 µM]	-10%	6%
O=C(Nc1nc(-c2ccccn2)cs1)c1ncc(Cl)c(Cl)c1Cl	-9%	·	-6%	29%	-25%	-3%
Cc1ccc2c(c1)C(=O)CCN2	·	?	8%	20%	-4%	34%
CCC1CCCCN1Cc1nc2c(c(=O)n(C)c(=O)n2C)n1Cc1c(F)cccc1Cl (configuration not stated)	·	·	·	8%	-21%	·
O=[N+]([O-])c1cccc(CN2CCC(Cc3ccccc3)CC2)c1	-8%	35µM*	50µM*	?	1.6µM*	-6%
NC(=O)CSc1nnc(-c2ccccn2)n1Cc1ccco1	-9%	-34%	-38%	17%	0%	-4%
CCOC(=O)c1ccc(NC(=O)c2ccc(CN3C(=O)CCn4nc(C)cc43)cc2)cc1	·	-3%[59 µM]	19%	64%	-14%	-4%
Cc1cc(Br)ccc1NC(=O)c1cn(C2CCCC2)c(=O)c2c1c1ccccc1n2C	·	-3%[59 µM]	1%	43%	3%	-4%
Cn1c(SCC(=O)c2ccc3c(c2)OCCO3)nnc1C1CC1	6%	22µM*	-1%	43%	-11%[57.1 µM]	-2%
Clc1cccc2c1CCN(Cc1nc(-c3cnccn3)no1)C2	-3%	40µM*	-19%	18%	0%	-8%
COc1cccc(N=c2oc3cc(O)ccc3cc2C(=O)NCC2CCCO2)c1 (configuration not stated)	-20%	-10%	35µM*	8%	-35%	20%
COc1ccc(-c2nc(N3CCN(S(=O)(=O)c4ccccc4)CC3)c3ccccc3n2)cc1	·	·	·	44%	-16%	·
CC(=O)NC(CC(=O)NCCc1ccccc1)c1ccccc1 (configuration not stated)	·	6%	-1%	22%	-10%	-4%
COc1ccc(NC(=O)CSC2=Nc3ccccc3C3=NC(CCC(=O)NCCc4ccccc4)C(=O)N23)c(OC)c1 (configuration not stated)	·	-5%[59 µM]	-14%	25%	-16%	1%
O=C(CN1CCN(c2ccccc2)CC1)c1ccc2cc[nH]c2c1	·	11µM*	14%	28%	-12%	10%
O=C(CNc1ccc(F)cc1)N/N=C/c1c(O)ccc2ccccc12	·	-4%	-11%	25%	-16%	9%
COc1ccc(C(=O)NCc2ccccn2)cc1	-4%	-8%[59 µM]	6%	32%	-25%	-9%
COc1ccccc1NS(=O)(=O)c1ccc2c(c1)CCC(=O)N2	·	·	·	·	7%	·
Cc1cc(=O)oc2cc(NC(=S)NCc3ccccn3)ccc12	5%[11.4 µM]	40µM*	?	26%	-18%	9%
CN(C)c1ccc(CNC(=O)c2cnc3sc(N4CCOCC4)nn3c2=O)cc1	·	8%[59 µM]	?	1%	?	7%

From PubChem BioAssay
